This passage reports binding signal results from PMC12820563, “FoxP3 forms a head-to-head dimer in vivo and stabilizes its multimerization on adjacent microsatellites”.

In all, about 16,000 sequences were measured (“rpm ratio (pull-down/input)”: median about 0.94, highest 2% from about 1.7 on). Many of the other results were omitted from the sample, so the highest values are more common in it than they were.

The assay addresses T1, MBP-FoxP1dN (Mus musculus, UniProt P58462 326-579).
T1 sequence: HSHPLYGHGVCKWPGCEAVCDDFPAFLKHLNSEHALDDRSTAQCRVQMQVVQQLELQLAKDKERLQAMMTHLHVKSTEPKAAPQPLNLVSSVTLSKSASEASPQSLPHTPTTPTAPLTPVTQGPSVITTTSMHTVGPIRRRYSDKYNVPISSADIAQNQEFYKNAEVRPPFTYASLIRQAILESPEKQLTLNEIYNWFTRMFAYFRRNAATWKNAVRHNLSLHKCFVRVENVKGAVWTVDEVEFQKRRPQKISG
Description: PD-seq (MBP pull-down with sequencing); 20 mM Tris-HCl pH 7.5, 100 mM NaCl, 1.5 mM MgCl2, 0.4 uM protein, 0.1 uM dsDNA library, 30 min, room temperature, amylose pull-down; high values mean tight binding. The following applies: protein: recombinant; tags: His6-MBP; chain copies: 2; dsDNA, one strand shown. A digest of the protocol:
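In Tris pH 7.5 buffer with NaCl and MgCl2, 0.4 µM His6-MBP-tagged mouse FoxP3 or FoxP1 fragment lacking the N-terminus, from E. coli, met 0.1 µM Klenow-filled double-stranded degenerate DNA library for 30 min at room temperature. Three washes on amylose resin followed capture of the complexes, then proteinase K release of DNA, PCR barcoding and Illumina sequencing. Binding is taken as pooled-replicate reads-per-million enrichment of pull-down relative to input.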
As to “GATGATTGTTCTCCCAGCTGATGAATTACAGCAATCGAGTAAACAAATTTTCCTAATCTTTCTGTTCAAGCGCCATCTAC”, the binding signal is 1.28 RPM ratio (pull-down/input).

For “GATGATTGTTCTCCCAGCTGATGAATTCCTGTATTCGAGTAAACAAATTTTCCTAATCTTTCTGTTCAAGCGCCATCTAC”, the binding signal is 1.3 RPM ratio (pull-down/input).

“GATGATTGTTCTCCCAGCTGATGAATTCATGTTATCGAGTAAACAAATTTTCCTAATCTTTCTGTTCAAGCGCCATCTAC”: the binding signal is 1.78 RPM ratio (pull-down/input).

For the sequence “GATGATTGTTCTCCCAGCTGATGAATTTCTGCAGTCGAGTAAACAAATTTTCCTAATCTTTCTGTTCAAGCGCCATCTAC”, the binding signal is 0.883 RPM ratio (pull-down/input).

For “GATGATTGTTCTCCCAGCTGATGAATTGATTTATTCGAGTAAACAAATTTTCCTAATCTTTCTGTTCAAGCGCCATCTAC”, the binding signal was 1.27 RPM ratio (pull-down/input).

Turning to “GATGATTGTTCTCCCAGCTGATGAATTGGCTTTCTCGAGTAAACAAATTTTCCTAATCTTTCTGTTCAAGCGCCATCTAC”, the binding signal is 0.862 RPM ratio (pull-down/input).

For “GATGATTGTTCTCCCAGCTGATGAATTGAATGGCTCGAGTAAACAAATTTTCCTAATCTTTCTGTTCAAGCGCCATCTAC”, the binding signal was 0.823 RPM ratio (pull-down/input).

Take “GATGATTGTTCTCCCAGCTGATGAATTGACGAACTCGAGTAAACAAATTTTCCTAATCTTTCTGTTCAAGCGCCATCTAC”: the binding signal was 1.03 RPM ratio (pull-down/input).

As to “GATGATTGTTCTCCCAGCTGATGAATTCCATAAGTCGAGTAAACAAATTTTCCTAATCTTTCTGTTCAAGCGCCATCTAC”, the binding signal is 0.896 RPM ratio (pull-down/input).

As to “GATGATTGTTCTCCCAGCTGATGAATTGATTACATCGAGTAAACAAATTTTCCTAATCTTTCTGTTCAAGCGCCATCTAC”, the binding signal was 1.58 RPM ratio (pull-down/input).

Consider “GATGATTGTTCTCCCAGCTGATGAATTGACTTCTTCGAGTAAACAAATTTTCCTAATCTTTCTGTTCAAGCGCCATCTAC”, for which the binding signal is 0.996 RPM ratio (pull-down/input).

With “GATGATTGTTCTCCCAGCTGATGAATTTATGTCGTCGAGTAAACAAATTTTCCTAATCTTTCTGTTCAAGCGCCATCTAC”, the binding signal was 1.14 RPM ratio (pull-down/input).

On to “GATGATTGTTCTCCCAGCTGATGAATTACAAATATCGAGTAAACAAATTTTCCTAATCTTTCTGTTCAAGCGCCATCTAC”, for which the binding signal was 2.21 RPM ratio (pull-down/input).

Consider “GATGATTGTTCTCCCAGCTGATGAATTCTCTTTATCGAGTAAACAAATTTTCCTAATCTTTCTGTTCAAGCGCCATCTAC”, for which the binding signal is 0.967 RPM ratio (pull-down/input).

For “GATGATTGTTCTCCCAGCTGATGAATTCCCTGTTTCGAGTAAACAAATTTTCCTAATCTTTCTGTTCAAGCGCCATCTAC”, the binding signal was 0.907 RPM ratio (pull-down/input).

With “GATGATTGTTCTCCCAGCTGATGAATTTATGTTATCGAGTAAACAAATTTTCCTAATCTTTCTGTTCAAGCGCCATCTAC”, the binding signal was 2.22 RPM ratio (pull-down/input).

Regarding “GATGATTGTTCTCCCAGCTGATGAATTCAGATTATCGAGTAAACAAATTTTCCTAATCTTTCTGTTCAAGCGCCATCTAC”, the binding signal is 0.977 RPM ratio (pull-down/input).

Turning to “GATGATTGTTCTCCCAGCTGATGAATTTATGTGATCGAGTAAACAAATTTTCCTAATCTTTCTGTTCAAGCGCCATCTAC”, the binding signal is 1.21 RPM ratio (pull-down/input).

With “GATGATTGTTCTCCCAGCTGATGAATTAATAATATCGAGTAAACAAATTTTCCTAATCTTTCTGTTCAAGCGCCATCTAC”, the binding signal is 1.51 RPM ratio (pull-down/input).

For the sequence “GATGATTGTTCTCCCAGCTGATGAATTCTGCCTGTCGAGTAAACAAATTTTCCTAATCTTTCTGTTCAAGCGCCATCTAC”, the binding signal was 0.791 RPM ratio (pull-down/input).

“GATGATTGTTCTCCCAGCTGATGAATTTTGTTGTTCGAGTAAACAAATTTTCCTAATCTTTCTGTTCAAGCGCCATCTAC”: the binding signal is 2.84 RPM ratio (pull-down/input).

For “GATGATTGTTCTCCCAGCTGATGAATTAGAAACTTCGAGTAAACAAATTTTCCTAATCTTTCTGTTCAAGCGCCATCTAC”, the binding signal is 0.892 RPM ratio (pull-down/input).

Turning to “GATGATTGTTCTCCCAGCTGATGAATTTCCAATGTCGAGTAAACAAATTTTCCTAATCTTTCTGTTCAAGCGCCATCTAC”, the binding signal was 0.862 RPM ratio (pull-down/input).

In the case of “GATGATTGTTCTCCCAGCTGATGAATTTGTACTCTCGAGTAAACAAATTTTCCTAATCTTTCTGTTCAAGCGCCATCTAC”, the binding signal is 1.15 RPM ratio (pull-down/input).

With “GATGATTGTTCTCCCAGCTGATGAATTGGACAAATCGAGTAAACAAATTTTCCTAATCTTTCTGTTCAAGCGCCATCTAC”, the binding signal was 1.05 RPM ratio (pull-down/input).

As to “GATGATTGTTCTCCCAGCTGATGAATTTTTAGTATCGAGTAAACAAATTTTCCTAATCTTTCTGTTCAAGCGCCATCTAC”, the binding signal was 1.02 RPM ratio (pull-down/input).

As for “GATGATTGTTCTCCCAGCTGATGAATTATGCCACTCGAGTAAACAAATTTTCCTAATCTTTCTGTTCAAGCGCCATCTAC”, the binding signal is 1.06 RPM ratio (pull-down/input).

In the case of “GATGATTGTTCTCCCAGCTGATGAATTTGTTTTATCGAGTAAACAAATTTTCCTAATCTTTCTGTTCAAGCGCCATCTAC”, the binding signal was 1.78 RPM ratio (pull-down/input).

As to “GATGATTGTTCTCCCAGCTGATGAATTTGTTTTTTCGAGTAAACAAATTTTCCTAATCTTTCTGTTCAAGCGCCATCTAC”, the binding signal was 2.09 RPM ratio (pull-down/input).

With “GATGATTGTTCTCCCAGCTGATGAATTGCGATAATCGAGTAAACAAATTTTCCTAATCTTTCTGTTCAAGCGCCATCTAC”, the binding signal was 1.43 RPM ratio (pull-down/input).

Consider “GATGATTGTTCTCCCAGCTGATGAATTTATTTATTCGAGTAAACAAATTTTCCTAATCTTTCTGTTCAAGCGCCATCTAC”, for which the binding signal is 2.17 RPM ratio (pull-down/input).
